# Assay results from PubChem BioAssay.
# Where “and” joins values, the source holds several entries; their conditions need not be identical. Equal values may be shown once. Some structures have more than one record in an assay (separate samples or runs), and their calls can disagree. Calls of active or inactive are those of the source.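 The calls were made as follows, unless noted: active = inhibition at or above 50% relative to wild type and mutant plate controls; inactive = inhibition below 50%.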
# Columns and labels:
# [1] = loss of swimming-algae plug formation – whole organism, Chlamydomonas reinhardtii, WT vs cilia-less mutant, absorbance, 96-well, primary screen (AID 463189); conditions: Chlamydomonas reinhardtii gravitaxis, OD600 absorbance, 2 days; at 10 µM; stronger effect = higher value;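 also: 0% = wild type cc124 cells in DMSO and 100% = ciliumless bld1 mutant cells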
# [2] = inhibitors of TNFa-induced NFkB p65 translocation, primary screen, imaging, HUVEC, MLSMR starter and 10KST1 sets (AID 438;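 active = inhibition above 20% together with a positive visual image hit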;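 also: compound added about 3h40 before a 20 min TNFalpha stimulation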;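 as to inhibition: signal is the nuclear over cytoplasmic p65 intensity ratio per well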); conditions: HUVEC TNFa-induced p65 nuclear translocation; cell count: measured here: nuclei count (cytotoxicity indicator), at 2.08 µM; inhibition: at 2 µM, stronger effect = higher value, 0% TNFa-plus-vehicle, 100% no-TNFa wells
# [3] = endothelial E-selectin expression blockers – imaging, HUVEC, immunofluorescence, MLSMR starter and 10KST1 sets, primary screen (AID 487;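 active = visually confirmed hit in the image check and inhibition above 20%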;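 as to inhibition: signal is fraction of cell area covered by stained E-selectin grains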;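 as to nuclei count: 100% = median nuclei count of all wells on the same plate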); conditions: HUVEC TNFalpha-induced E-selectin immunofluorescence imaging, at 2 µM; inhibition: stronger effect = higher value; nuclei count: measured here: cell number, toxicity
# [4] = Primary imaging screen for DUSP6 inhibitors that restore phospho-Erk in transfected HeLa cells, chemical complementation (AID 609;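 active = compounds giving at least 50% inhibition in the cell-based MKP-3 phosphatase rescue imaging test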;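 as to inhibition: phospho-Erk level distribution per well compared with pooled transfected vehicle control wells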); conditions: HeLa MKP-3 transfected, phospho-Erk imaging KS statistic, at 10 µM, cells stimulated with TPA for 15 min
# [5] = target: Dual specificity protein phosphatase 6 (Homo sapiens) (UniProt Q16828); test: as above; conditions: HeLa MKP-3 transfected, phospho-Erk imaging KS statistic; at 10 µM; stronger effect = higher value; cells stimulated with TPA for 15 min
# Sequence of Dual specificity protein phosphatase 6 (Homo sapiens) (Q16828 whole entry, looked up): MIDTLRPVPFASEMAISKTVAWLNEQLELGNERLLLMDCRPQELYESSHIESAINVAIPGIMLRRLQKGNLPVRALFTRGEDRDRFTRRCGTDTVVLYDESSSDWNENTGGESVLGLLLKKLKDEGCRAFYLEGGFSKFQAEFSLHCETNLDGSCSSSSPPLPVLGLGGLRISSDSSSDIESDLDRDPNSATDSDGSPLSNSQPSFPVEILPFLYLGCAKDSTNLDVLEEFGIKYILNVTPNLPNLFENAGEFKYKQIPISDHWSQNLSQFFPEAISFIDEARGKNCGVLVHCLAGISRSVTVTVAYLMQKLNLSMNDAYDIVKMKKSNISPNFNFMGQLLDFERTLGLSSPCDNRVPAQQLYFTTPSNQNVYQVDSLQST
# [6] = target: Voltage-gated potassium channel subunit beta-2 (Rattus norvegicus) (UniProt P62483); test: inhibitors of rat Kvbeta2 reductase activity – biochemical, NADPH fluorescence, primary screen (AID 622;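 active = fluorescence slope higher than the sample average by over 3 SD, cut at about -0.22 in these data, passing the limit was not always enough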;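 also: slope of raw intensity against log time taken from 70 to 1610 s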); conditions: recombinant KvBeta, 4-cyanobenzaldehyde reduction, at 10 µM, stronger effect = higher value
# Sequence of Voltage-gated potassium channel subunit beta-2 (Rattus norvegicus) (P62483 whole entry, looked up): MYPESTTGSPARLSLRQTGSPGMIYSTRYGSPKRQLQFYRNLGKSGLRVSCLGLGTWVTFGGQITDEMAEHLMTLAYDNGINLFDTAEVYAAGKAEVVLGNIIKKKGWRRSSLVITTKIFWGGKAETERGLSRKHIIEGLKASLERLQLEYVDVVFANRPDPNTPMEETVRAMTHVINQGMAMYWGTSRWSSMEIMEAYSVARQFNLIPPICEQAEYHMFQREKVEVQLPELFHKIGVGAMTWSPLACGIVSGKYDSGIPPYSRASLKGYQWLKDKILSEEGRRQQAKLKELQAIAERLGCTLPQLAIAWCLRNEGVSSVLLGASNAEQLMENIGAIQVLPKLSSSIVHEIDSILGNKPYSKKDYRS
# [7] = target: Voltage-gated potassium channel subunit beta-2 (Rattus norvegicus) (UniProt P62483); test: enhancers of rat Kvbeta2 NADPH turnover – biochemical, NADPH fluorescence, primary screen (AID 623;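 active = NADPH fluorescence slope more negative than the mean of all samples by about 3 SD, 99.7% confidence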;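 also: fluorescence intensity change per second fitted from 20 to 320 s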); conditions: Recombinant KvBeta, NADPH fluorescence decrease slope, 10 min; at 10 µM; stronger effect = lower value
# [8] = target: Alpha-2C adrenergic receptor (Homo sapiens) (UniProt P18825); test: compounds altering alpha2C-coupled GIRK flux – cell-based, HEK293 alpha2C/GIRK1/2, thallium flux, primary screen (AID 624;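 active = fluorescence slope after compound addition differing from the mean of all screened samples at 99.7% confidence, in either direction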;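 also: slope of fluorescence ratio to pre-addition baseline per second over 15 to 24 s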); conditions: thallium flux BTC fluorescence, at 10 µM, actives lie on both sides
# Sequence of Alpha-2C adrenergic receptor (Homo sapiens) (P18825 whole entry, looked up): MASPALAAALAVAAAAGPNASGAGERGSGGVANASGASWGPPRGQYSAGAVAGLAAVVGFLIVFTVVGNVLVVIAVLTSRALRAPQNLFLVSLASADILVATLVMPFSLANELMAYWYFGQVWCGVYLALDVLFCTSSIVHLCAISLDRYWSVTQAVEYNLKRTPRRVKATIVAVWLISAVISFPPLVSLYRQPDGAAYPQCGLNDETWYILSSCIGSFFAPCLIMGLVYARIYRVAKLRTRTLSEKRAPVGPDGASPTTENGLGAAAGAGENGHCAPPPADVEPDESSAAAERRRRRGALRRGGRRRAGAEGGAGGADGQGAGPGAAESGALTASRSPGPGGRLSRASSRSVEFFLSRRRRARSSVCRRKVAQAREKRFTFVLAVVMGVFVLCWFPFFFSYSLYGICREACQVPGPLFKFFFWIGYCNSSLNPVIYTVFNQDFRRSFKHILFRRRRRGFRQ
# [9] = inhibitors of larval lipid processing in zebrafish, primary screen, whole organism, PED6 fluorescence, gall bladder and intestine (AID 686;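 active = a full or partial loss of lipid-probe fluorescence in the fish gall bladder, intestine or both, judged by eye; inactive = no fluorescence loss, or compound toxic to the fish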;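 also: larvae 5 to 7 days old with five fish per well; signal comes from phospholipase A2 cleavage of quenched PED6 carried via bile; overnight exposure to compound and PED6 before scoring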); conditions: Zebrafish larvae PED6 lipid processing, fluorescence scoring; screened at 20 µM (by protocol)
# [10] = blockers of RIG-like receptor reporter activation – cell-based, Sendai virus stimulus, luciferase, 10K MLSCN set, TLR/RLR signaling modifier project, primary screen (AID 602276;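 active = inhibition at or above 50% at 10 µM; inactive = inhibition below 50%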;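 also: firefly luciferase from ISG56 promoter only with Renilla not read in this screen; 0% = Sendai virus plus DMSO and 100% = medium plus DMSO without virus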); conditions: HEK293 RL24 IRF3 luciferase reporter, at 10 µM, stronger effect = higher value
# [11] = TLR3 IRF3 reporter activation blockers – cell-based, poly I:C stimulus, luciferase, 10K MLSCN set, primary screen (AID 602277;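 active = inhibition of the reporter signal at or above 50%; inactive = inhibition below 50%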); conditions: HEK293-TLR3 RL24 IRF3 luciferase reporter, at 10 µM, stronger effect = higher value
# [12] = reduction of polyQ htt aggregates in cells – imaging, exon1htt(103Q)mCFP cells, high-content imaging, primary screen (AID 483;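 active = visual image review flags a hit and inhibition of aggregation exceeds 20%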;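 also: compound exposure lasted 3 days before fixation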;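 as to nuclei count: percent of the per-plate median nuclei count of sample wells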); conditions: exon1htt(103Q)mCFP cell line, aggregate imaging, at 2 µM; inhibition of aggregation: stronger effect = higher value; nuclei count: measured here: cell count, toxicity
# [13] = measured here: cell density z-score
# [14] = measured here: nuclear c-Myc green intensity z-score
# [15] = measured here: nuclear pErk red intensity z-score, stronger effect = higher value
compound,measurement,setting,value
O=C(O)CCCCCCCC(=O)O,inhibition,[1],5.5% (inactive)
NC/C=C\C(=O)O,inhibition,[1],3.63% (inactive)
O=C(NCCNCC(O)COc1ccc(O)cc1)N1CCOCC1 (configuration not stated),inhibition,[1],10.1% (inactive)
CCCN(CC1CC1)c1nc(C)nc(Nc2c(Cl)cc(Cl)cc2Cl)c1Cl,inhibition,[1],3.71% (inactive)
O=C(O)C1=CCNCC1,inhibition,[1],0.676% (inactive)
NCC(O)c1ccc(O)c(O)c1 (configuration not stated),inhibition,[1],-2.37% (inactive)
COC(=O)c1c(-c2cc(OC)c(OC)c(OC)c2)c2ccnc(OCc3ncccn3)c2c(=O)n1Cc1ccnc(C)c1,inhibition,[1],-6.21% (inactive)
Oc1ccc(Cn2cc[nH]c2=S)cc1,inhibition,[1],7.18% (inactive)
Cc1cn[nH]c1,inhibition,[1],7.85% (inactive)
O=C(O)C1CCCNC1 (configuration not stated),inhibition,[1],-1.36% (inactive)
c1ccc(CN2CCC3(CCCc4ccccc43)CC2)cc1,inhibition,[1],89% (active)
C[C@H](O)C(=O)C1=Nc2c(nc(N)[nH]c2=O)NC1,inhibition,[1],7.45% (inactive)
C[n+]1cc2c3c(ccc2c2ccc4cc5c(cc4c21)OCO5)OCO3,inhibition,[1],145% (active)
CCN1CCc2nc(N)oc2CC1,inhibition,[1],6.74% (inactive)
C[C@H](Cc1ccccc1)Nc1ncnc2c1ncn2[C@@H]1O[C@H](CO)[C@H](O)C1O (some centres not stated),inhibition,[1],0.221% (inactive)
C#C[C@]1(O)CC[C@H]2[C@@H]3CCC4=Cc5oncc5CC4(C)[C@H]3CCC21C (some centres not stated),inhibition,[1],4.97% (inactive)
CNC(=O)[C@H]1O[C@@H](n2cnc3c(N)ncnc32)C(O)[C@H]1O (some centres not stated),inhibition,[1],1.69% (inactive)
N=C(N)SCCc1ccc(CCSC(=N)N)cc1,inhibition,[1],9.2% (inactive)
N[C@H](C(=O)O)c1cc(O)cc(O)c1,inhibition,[1],-2.67% (inactive)
CCCCCC(O)CCCC(=O)O (configuration not stated),inhibition,[1],-1.48% (inactive)
c1cnc2c(c1)ccc1cccnc12,inhibition,[1],10.8% (inactive)
CCn1cc(C(=O)O)c(=O)c2ccc(C)nc21,cell count,[2],578
same,inhibition,[2],-2.8% (inactive)
same,inhibition,[3],-83.2% (inactive)
same,nuclei count,[3],111%
same,z-score,[4]; [13],2.22
same,z-score,[4]; [14],-0.0952
same,z-score,[4]; [15],0.302
same,inhibition,[5],5.42% (inactive)
same,fluorescence slope,[6],-0.455 (inactive)
same,NADPH fluorescence slope,[7],-3.9e-05 (inactive)
same,slope,[8],0.00465 (inactive)
same,outcome,[9],inactive
same,inhibition,[10],15.8% (inactive)
same,inhibition,[11],40.1% (inactive)
CCCC(=O)NCCc1c2n(c3ccc(OC)cc13)CCCc1ccccc1-2,inhibition,[1],5.19% (inactive)
CN1CCN(c2nc3cc(C(F)(F)F)ccc3n3cccc23)CC1,inhibition,[1],10.9% (inactive)
C[C@@H](Oc1ccc(Oc2cnc3ccc(Cl)cc3n2)cc1)C(=O)O,inhibition,[1],9.86% (inactive)
Nc1c(S(=O)(=O)O)cc(Nc2ccc(Nc3nc(Cl)nc(Nc4ccc(S(=O)(=O)O)cc4)n3)c(S(=O)(=O)O)c2)c2c1C(=O)c1ccccc1C2=O,inhibition,[1],8.09% (inactive)
CCCN(CCc1ccccc1)C1CCc2c(O)cccc2C1 (configuration not stated),inhibition,[1],5.13% (inactive)
CCCn1c(=O)c2c(ncn2C)n(CCC)c1=O,inhibition,[1],6.81% (inactive)
CC(N=C(NC#N)Nc1ccncc1)C(C)(C)C (configuration not stated),inhibition,[1],-9.18% (inactive)
NCCCCCCCCCCN,inhibition,[1],2.72% (inactive)
CC(C)[N+]1(C)[C@@H]2CC[C@H]1CC(OC(=O)C(CO)c1ccccc1)C2 (some centres not stated),cell count,[2],466
same,inhibition,[2],-3.8% (inactive)
same,inhibition,[3],-89.2% (inactive)
same,nuclei count,[3],94.7%
same,z-score,[4]; [13],1.04
same,z-score,[4]; [14],-0.0729
same,z-score,[4]; [15],-1.49
same,inhibition,[5],25.7% (inactive)
same,fluorescence slope,[6],-0.497 (inactive)
same,NADPH fluorescence slope,[7],-5.7e-05 (inactive)
same,slope,[8],0.00449 (inactive)
same,inhibition,[10],-5.72% (inactive)
same,inhibition,[11],28.4% (inactive)
O=C(O)/C=C/c1cnc[nH]1,inhibition,[1],1.11% (inactive)
N=C(N)c1ccc(N)cc1,inhibition,[1],28.5% (inactive)
NC(=O)CC[C@H](N)C(=O)O,inhibition,[1],-13.2% (inactive)
Cc1c(CC(C)(C)C(=O)O)n(Cc2ccc(Cl)cc2)c2ccc(F)cc12,inhibition,[1],1.93% (inactive)
c1cc(CN2CCCCC2)cc(OCCCNc2nc3ccccc3s2)c1,inhibition,[1],26.8% (inactive)
CC(C)NC[C@H](O)c1ccc(O)c(O)c1,inhibition,[1],8.51% (inactive)
CN1CCc2cc(O)c(O)cc2C(c2ccccc2)C1 (configuration not stated),inhibition,[1],2.5% (inactive)
CCOC(=O)C(C)(C)Oc1ccc(Cl)cc1,inhibition,[1],-6.65% (inactive)
O=S(=O)(NCCNC/C=C/c1ccc(Br)cc1)c1cccc2cnccc12,inhibition,[1],19.5% (inactive)
O=C(O)c1cc(=O)c2ccccc2[nH]1,inhibition,[1],9.15% (inactive)
COc1cc(=O)n(C)c2c(OCC(O)C(C)(C)O)cccc12 (configuration not stated),inhibition,[1],-8.37% (inactive)
CC#C[C@]1(O)CC[C@H]2[C@@H]3CCC4=CC(=O)CCC4=C3[C@@H](c3ccc(N(C)C)cc3)C[C@@]21C,inhibition,[1],1.39% (inactive)
O=C(O)CCC(NC(=O)c1ccccc1C(=O)O)C(=O)O (configuration not stated),inhibition,[1],1.62% (inactive)
CC(C(=O)O)c1ccc(CC2CCCC2=O)cc1 (configuration not stated),inhibition,[1],-6.18% (inactive)
O=C(O)C1CN(CCCP(=O)(O)O)CCN1 (configuration not stated),inhibition,[1],-0.924% (inactive)
Clc1cccc(Cl)c1NC1=NCCN1,inhibition,[1],5.28% (inactive)
COc1ccc2c(c1)CCC1C2CC[C@@]2(C)C1CC[C@@H]2NCCCCCCN1C(=O)C=CC1=O (some centres not stated),inhibition,[1],1.37% (inactive)
N=C(N)SCCc1cccc(CCSC(=N)N)c1,inhibition,[1],2.04% (inactive)
NCCCCN=C(N)N,inhibition,[1],5.23% (inactive)
CC(CN(C)C)CN1c2ccccc2CCc2ccccc21 (configuration not stated),inhibition,[1],1.33% (inactive)
O=c1[nH]cc(F)c(=O)[nH]1,inhibition,[1],2.19% (inactive)
Nc1nc2c(ncn2COC(CO)CO)c(=O)[nH]1,inhibition,[1],3.53% (inactive)
NC1CCN(O)C1=O (configuration not stated),inhibition,[1],2.51% (inactive)
NC(=O)c1ncn([C@@H]2O[C@H](CO)[C@@H](O)[C@H]2O)n1,inhibition,[1],8.25% (inactive)
CCC1(O)CC2CN(CCc3c([nH]c4ccccc34)[C@@](C(=O)OC)(c3cc4c(cc3OC)N(C=O)C3[C@]45CCN4CC=C[C@@](CC)([C@@H](OC(C)=O)[C@]3(O)C(=O)OC)[C@H]45)C2)C1 (some centres not stated),inhibition,[1],1.07% (inactive)
NC(N)=NCCSSCCN=C(N)N,inhibition,[1],-8.7% (inactive)
CCN(CC)CCOC(=O)c1cc(Cl)c(N)cc1OC,inhibition,[1],2.34% (inactive)
C[N+](C)(C)CCOC(=O)CCC(=O)OCC[N+](C)(C)C,inhibition,[1],-7.41% (inactive)
CCN(CC)CCOCCOC(=O)C1(c2ccccc2)CCCC1,inhibition,[1],5.28% (inactive)
O=c1onc2n1-c1cc(Br)ccc1OC2,inhibition,[1],-0.03% (inactive)
CCCCCCCC/C=C\CCCCCCCC(=O)NCCO,inhibition,[1],-7.05% (inactive)
COC(=O)C(N)Cc1ccc(Cl)cc1 (configuration not stated),inhibition,[1],-0.698% (inactive)
O=C(Nc1ccc([N+](=O)[O-])cc1Cl)c1cc(Cl)ccc1O,inhibition,[1],43.4% (inactive)
NC(=NCc1ccccc1)NC(=O)c1nc(Cl)c(N)nc1N,inhibition,[1],-1.5% (inactive)
COC(=O)[C@@H]1[C@H]2C[C@H]3c4[nH]c5ccccc5c4CCN3C[C@@H]2CC[C@@H]1O,inhibition,[1],8.68% (inactive)
CNCC[C@@H](Oc1ccc(C(F)(F)F)cc1)c1ccccc1,inhibition,[1],34% (inactive)
CC(C)(C(=O)O)c1ccc(C(O)CCCN2CCC(C(O)(c3ccccc3)c3ccccc3)CC2)cc1 (configuration not stated),inhibition,[1],-1.29% (inactive)
CNC(=O)[C@H]1O[C@@H](n2cnc3c(NCc4ccc(I)cc4)nc(Cl)nc32)[C@H](O)[C@@H]1O,inhibition,[1],0.705% (inactive)
Nc1c2c(nc3ccccc13)CCCC2,inhibition,[1],-5.5% (inactive)
CC(N)C1CCC(C(=O)Nc2ccncc2)CC1 (configuration not stated),inhibition,[1],3.82% (inactive)
CCn1cc(C(=O)O)c(=O)c2cc(F)c(N3CCNC(C)C3)c(F)c21 (configuration not stated),inhibition,[1],3.51% (inactive)
CC1(C)O[C@@H]2C[C@H]3[C@@H]4CCC5=CC(=O)C=C[C@]5(C)[C@@]4(F)[C@@H](O)C[C@]3(C)[C@]2(C(=O)CO)O1,inhibition of aggregation,[12],-6.5% (inactive)
same,nuclei count,[12],62.6%
same,inhibition,[3],-115% (inactive)
same,nuclei count,[3],116%
same,z-score,[4]; [13],0.696
same,z-score,[4]; [14],-0.511
same,z-score,[4]; [15],-0.313
same,inhibition,[5],-2.46% (inactive)
same,fluorescence slope,[6],-0.515 (inactive)
same,NADPH fluorescence slope,[7],-2.4e-05 (inactive)
same,slope,[8],0.00512 (inactive)
same,outcome,[9],inactive
same,inhibition,[1],-13.3% (inactive)
same,inhibition,[10],-3.36% (inactive)
same,inhibition,[11],10.8% (inactive)
CC(COc1ccccc1)N(CCCl)Cc1ccccc1 (configuration not stated),inhibition of aggregation,[12],3.6% (inactive)
same,nuclei count,[12],91.3%
same,inhibition,[3],-41.5% (inactive)
same,nuclei count,[3],106%
same,z-score,[4]; [13],0.673
same,z-score,[4]; [14],0.156
same,z-score,[4]; [15],-1.5
same,inhibition,[5],3.59% (inactive)
same,fluorescence slope,[6],-0.458 (inactive)
same,NADPH fluorescence slope,[7],-8e-05 (inactive)
same,slope,[8],0.00427 (inactive)
same,outcome,[9],inactive
same,inhibition,[1],-4.83% (inactive) and 76.9% (active)
same,inhibition,[10],4.33% (inactive)
same,inhibition,[11],22.7% (inactive)
